In PubChem BioAssay (Tox21) one finds Potency and outcome data, which are given here for 9 compounds.

Assay [1] can be described thus: qHTS assay to identify small molecule antagonists of the glucocorticoid receptor (GR) signaling pathway - cell viability counter screen (AID 720693). Further: nearly all actives have a fitted effect of over 55% in size. Background: qHTS replaces the single test concentration by a dilution series.
Assay [2] is described as follows: qHTS assay for identifying genotoxic compounds that show differential cytotoxicity against isogenic chicken DT40 cell lines with known DNA damage response pathways - wild type cell line (AID 743012). Further: nearly all actives have a fitted effect of over 60% in size. Further: potency means the concentration at half of the fitted maximal effect. A digest of the protocol:
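Viability by ATP luminescence (CellTiter-Glo, 30 min RT) after 40 h compound treatment at 37 C/5% CO2, using 300 parental DNA repair-proficient DT40 cells per well.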

A short description of assay [3]: qHTS assay for identifying genotoxic compounds that show differential cytotoxicity against isogenic chicken DT40 cell lines with known DNA damage response pathways - Rev3 mutant cell line (AID 743014). Further: nearly all actives have a fitted effect of over 55% in size. Further: potency means the concentration at half of the fitted maximal effect.
Assay [4] can be described thus: qHTS assay to identify small molecule antagonists of the androgen receptor (AR) signaling pathway - cell viability counter screen (AID 743033; further: nearly all actives have a fitted effect of over 45% in size).
The nature of assay [5]: qHTS assay to identify small molecule antagonists of the androgen receptor (AR) signaling pathway using the MDA cell line - cell viability counter screen (AID 743041; further: nearly all actives have a fitted effect of over 45% in size). The method in brief:
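Cytotoxicity counter screen: MDA-kb2 AR-luc cells, compound + R1881, 16 h, 37C, 0% CO2; CellTiter-Fluor added at 15.5 h, fluorescence read after 30 min.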

Assay [6] can be described thus: qHTS assay to identify small molecule antagonists of the thyroid receptor (TR) signaling pathway - cell viability counter screen (AID 743064). Further: nearly all actives have a fitted effect of over 50% in size. Further: potency means the concentration at half of the fitted maximal effect. The method in brief: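 In-well cytotoxicity read by CellTiter-Fluor (30 min, 37 C) following 23.5 h exposure of GH3 cells bearing a TRE-luciferase sensor. Compounds were added alongside 1 nM (final) T3 to drive TR transactivation.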

Assay [7] has as its system thyroid hormone receptor (rat, GH3 cells). Kind of assay: qHTS assay to identify small molecule agonists of the thyroid receptor (TR) signaling pathway (AID 743066; calls by dose curve).
Assay [8] is described as follows: qHTS assay to identify small molecule antagonists of the estrogen receptor alpha (ER-alpha) signaling pathway - cell viability counter screen (AID 743074; calls by dose curve;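 further: HEK293 cells carrying ER-alpha-UAS-bla reporter stimulated with 17beta-estradiol; nearly all actives have a fitted effect of over 45% in size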).
Assay [9] can be described thus: qHTS assay to identify small molecule antagonists of the estrogen receptor alpha (ER-alpha) signaling pathway using the BG1 cell line - cell viability counter screen (AID 743081).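 Further: compound given together with 17beta-estradiol as the ER stimulus; series mostly up to about 70 µM; nearly all actives have a fitted effect of over 45% in size.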
Assay [10] concerns the target Androgen receptor (Homo sapiens) (UniProt P10275). Kind of assay: qHTS assay to identify small molecule agonists of the androgen receptor (AR) signaling pathway using the MDA cell line (AID 743040; further: nearly all actives have a fitted effect of over 20% in size). A digest of the protocol:
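Luciferase read-out, ONE-Glo, 30 min RT. Cells: MDA-kb2 AR-luc, MMTV promoter with AR and GR response elements. Compound exposure 16 h, 37C, 0% CO2, after 5 h pre-incubation. qHTS agonist mode.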

Assay [11] is described as follows: qHTS assay to identify small molecule antagonists of the thyroid receptor (TR) signaling pathway (AID 743065). Further: nearly all actives have a fitted effect of over 55% in size. Further: potency means the concentration at half of the fitted maximal effect. The method in brief:
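GH3.TRE-Luc rat pituitary cells (two TREs driving luciferase) were dosed with compound, then stimulated with 1 nM T3 (final) for 23.5 h at 37 C. ONE-Glo luminescence was the read-out, with CellTiter-Fluor fluorescence as the cytotoxicity counter-screen.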

The target in assay [12] is Estrogen receptor (Homo sapiens) (UniProt P03372). Kind of assay: qHTS assay to identify small molecule antagonists of the estrogen receptor alpha (ER-alpha) signaling pathway (AID 743069; active means well fitted curve in the direction sought with a large enough effect in the signal ratio in the repeat runs, not every such curve was filed as active; the % refers to the signal ratio). The method in brief: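 Beta-lactamase FRET fluorescence is read after 2 hr at room temperature with LiveBLAzer B/G substrate. Before that, ER-alpha-bla HEK293 cells sit 4 hr after plating, then receive compound plus 17beta-estradiol and incubate 18 hr at 37C.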

Assay [13] has the same target. Kind of assay: qHTS assay to identify small molecule agonists of the estrogen receptor alpha (ER-alpha) signaling pathway (AID 743075; calls by dose curve;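 further: HEK293 GripTite cells with ER-alpha and UAS-driven beta-lactamase reporter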).
For assay [14] the target is unchanged. Kind of assay: qHTS assay to identify small molecule agonists of the estrogen receptor alpha (ER-alpha) signaling pathway using the BG1 cell line (AID 743079). Further: nearly all actives have a fitted effect of over 20% in size.
The nature of assay [15]: qHTS assay to identify small molecule antagonists of the estrogen receptor alpha (ER-alpha) signaling pathway using the BG1 cell line (AID 743080; calls by dose curve;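 further: BG1 cells stimulated with 17beta-estradiol alongside compound; nearly all actives have a fitted effect of over 25% in size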; further: potency means the concentration at half of the fitted maximal effect). The method in brief: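 After 5 days in phenol-red-free 10% charcoal-stripped FBS medium, BG1-Luc-4E2 cells were seeded, left 24 h at 37 C, co-treated with compounds and 17beta-estradiol for 21.5 h, then assayed for viability and luciferase.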

The next assay deals with Aromatase (Homo sapiens) (UniProt P11511). The experiment in a line: qHTS assay to identify aromatase inhibitors (AID 743083). Further: series mostly up to about 70 µM; nearly all actives have a fitted effect of over 55% in size.
Assay [16] in a line: qHTS assay for identifying genotoxic compounds that show differential cytotoxicity against isogenic chicken DT40 cell lines with known DNA damage response pathways - Rad54/Ku70 mutant cell line (AID 743015). Further: nearly all actives have a fitted effect of over 60% in size. Further: potency means the concentration at half of the fitted maximal effect.
In assay [17] the target is Androgen receptor (Homo sapiens) (UniProt P10275). Kind of assay: qHTS assay to identify small molecule antagonists of the androgen receptor (AR) signaling pathway (AID 743035; active means well fitted inhibition curve with a large enough effect in the signal ratio in the repeat runs, not every such curve was filed as active; the % refers to the signal ratio). The method in brief:
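Antagonist mode: AR-bla HEK293 cells co-treated with test compounds and agonist R1881 for 16 h at 37C, 5% CO2. Beta-lactamase activity read as FRET fluorescence after 2 h room-temperature substrate loading.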

Assay [18] has the same target. The experiment in a line: qHTS assay to identify small molecule agonists of the androgen receptor (AR) signaling pathway (AID 743036; active means well fitted activation curve with a large enough effect in the signal ratio in the repeat runs, with a control signal flat, not every such curve was filed as active; the % refers to the signal ratio). The method in brief:
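Activation was read as beta-lactamase FRET signal from LiveBLAzer B/G substrate, added for 2 h at room temperature. Before that, GeneBLAzer AR-UAS-bla GripTite (HEK293) cells had 16 h compound exposure at 37C.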

The target is the same in assay [19]. The experiment in a line: qHTS assay to identify small molecule antagonists of the androgen receptor (AR) signaling pathway using the MDA cell line (AID 743042; further: nearly all actives have a fitted effect of over 55% in size). The method in brief:
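MDA-kb2 breast carcinoma cells carrying MMTV-luciferase (AR/GR responsive) were co-treated with compounds and the agonist R1881 for 16 h at 37C. Inhibition read as ONE-Glo luminescence; CellTiter-Fluor fluorescence measured in parallel for cytotoxicity.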

Several values for one entry are separate records, joined by “and”; a condition that tells them apart may be missing. Identical values can stand only once. Results filed as inconclusive are left out. Where a structure was tested more than once in an assay, its records may differ in their call. Activity calls are given as the source filed them. Unless noted, the call rests on the fitted dose curve; in most records, active means well fitted curve in the direction sought with a large enough effect in the repeat runs; inconclusive means weak or mixed curves; inactive means no such curve, though single readings can be large; an effect the other way counts as inactive or inconclusive.

Sequence of Estrogen receptor (Homo sapiens) (P03372 whole entry, looked up): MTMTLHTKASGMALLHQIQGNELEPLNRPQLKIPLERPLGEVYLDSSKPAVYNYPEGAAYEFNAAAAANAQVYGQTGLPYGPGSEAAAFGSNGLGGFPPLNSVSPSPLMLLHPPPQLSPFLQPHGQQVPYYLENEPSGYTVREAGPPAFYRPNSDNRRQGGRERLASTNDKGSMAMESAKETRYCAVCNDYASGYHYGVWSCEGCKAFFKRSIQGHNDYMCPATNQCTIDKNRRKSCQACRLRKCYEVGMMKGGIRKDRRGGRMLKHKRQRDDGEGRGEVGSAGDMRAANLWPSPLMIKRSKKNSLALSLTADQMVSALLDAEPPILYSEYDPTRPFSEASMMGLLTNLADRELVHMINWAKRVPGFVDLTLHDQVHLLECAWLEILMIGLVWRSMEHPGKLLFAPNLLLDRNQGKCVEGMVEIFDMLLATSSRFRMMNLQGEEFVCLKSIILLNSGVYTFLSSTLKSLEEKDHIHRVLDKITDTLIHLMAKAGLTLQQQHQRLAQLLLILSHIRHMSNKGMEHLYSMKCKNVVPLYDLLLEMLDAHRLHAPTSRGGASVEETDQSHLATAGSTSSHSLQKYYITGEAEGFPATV
Sequence of Aromatase (Homo sapiens) (P11511 whole entry, looked up): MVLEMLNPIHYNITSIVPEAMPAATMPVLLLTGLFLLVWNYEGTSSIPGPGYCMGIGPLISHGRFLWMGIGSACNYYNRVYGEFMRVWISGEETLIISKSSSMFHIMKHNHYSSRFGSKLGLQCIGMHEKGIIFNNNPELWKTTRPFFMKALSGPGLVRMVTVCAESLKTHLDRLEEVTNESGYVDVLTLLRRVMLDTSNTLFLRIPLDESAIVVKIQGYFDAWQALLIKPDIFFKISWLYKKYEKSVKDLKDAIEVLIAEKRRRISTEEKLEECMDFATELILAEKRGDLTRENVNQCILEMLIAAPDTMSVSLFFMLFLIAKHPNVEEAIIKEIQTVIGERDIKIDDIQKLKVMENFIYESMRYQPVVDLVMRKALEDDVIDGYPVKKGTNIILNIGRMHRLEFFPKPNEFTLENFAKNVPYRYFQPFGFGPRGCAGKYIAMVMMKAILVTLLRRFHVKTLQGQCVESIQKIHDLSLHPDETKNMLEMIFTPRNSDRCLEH
Sequence of Androgen receptor (Homo sapiens) (P10275 whole entry, looked up): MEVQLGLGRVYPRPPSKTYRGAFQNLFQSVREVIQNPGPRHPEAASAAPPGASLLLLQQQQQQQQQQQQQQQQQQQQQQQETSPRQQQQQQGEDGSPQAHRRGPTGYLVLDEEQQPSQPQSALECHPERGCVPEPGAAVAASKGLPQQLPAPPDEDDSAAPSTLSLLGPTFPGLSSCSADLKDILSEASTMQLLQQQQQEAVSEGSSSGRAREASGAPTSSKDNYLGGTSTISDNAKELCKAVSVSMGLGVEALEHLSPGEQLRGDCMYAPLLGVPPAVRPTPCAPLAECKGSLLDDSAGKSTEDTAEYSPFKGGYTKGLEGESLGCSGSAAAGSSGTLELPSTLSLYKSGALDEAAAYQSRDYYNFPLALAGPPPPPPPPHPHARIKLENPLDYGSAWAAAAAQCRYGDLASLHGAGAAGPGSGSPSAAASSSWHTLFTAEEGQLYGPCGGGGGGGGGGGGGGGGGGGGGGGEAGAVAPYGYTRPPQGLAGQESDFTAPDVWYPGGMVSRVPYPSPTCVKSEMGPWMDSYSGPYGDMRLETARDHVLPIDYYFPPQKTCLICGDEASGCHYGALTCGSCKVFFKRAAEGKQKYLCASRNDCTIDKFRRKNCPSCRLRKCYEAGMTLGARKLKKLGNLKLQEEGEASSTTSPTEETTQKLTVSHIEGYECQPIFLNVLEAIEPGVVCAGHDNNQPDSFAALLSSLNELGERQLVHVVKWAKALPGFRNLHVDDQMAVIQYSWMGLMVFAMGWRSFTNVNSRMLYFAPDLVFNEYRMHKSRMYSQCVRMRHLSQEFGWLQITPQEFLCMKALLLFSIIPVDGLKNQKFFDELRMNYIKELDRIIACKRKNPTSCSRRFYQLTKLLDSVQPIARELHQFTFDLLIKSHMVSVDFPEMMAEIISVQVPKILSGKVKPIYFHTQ

For `CCC(COC(=O)c1cc(OC)c(OC)c(OC)c1)(c1ccccc1)N(C)C` (stereo not given), the Potency entry in [1], in [4], in assay [5], in assay [6], in assay [7] and in assay [8] was “inactive” throughout. In [9], the Potency result is “inactive”. The Potency was 5.96 µM (active) in [2] and 3.35 µM (active) in assay [3].
As to `COC(=O)C(C)N(C(=O)Cc1ccccc1)c1c(C)cccc1C` (stereo not given), the Potency entry in [1], in assay [4], in assay [10], in [5], in assay [6] and in assay [7] was “inactive” throughout. Besides, the Potency result in assay [12], in assay [8], in [13], in assay [14], in assay [15] and in [9] was “inactive” in each case. Moreover, in the assay with Aromatase (Homo sapiens), the Potency result is “inactive”. The Potency is 8.63 µM (active) in assay [2], 9.69 µM (active) in [3] and 61.1 µM (active) in assay [11].
As for `CCCCN(N=O)C(=N)N[N+](=O)[O-]`, the Potency result in assay [1], in assay [4], in [17], in assay [10], in assay [5] and in [7] was “inactive” throughout. In addition, the Potency entry in assay [8] and in [9] was “inactive” throughout. For the same compound, the Potency in assay [2] is 17.6 µM (active); in [16], 2.79 µM (active); in assay [6] it was 62.4 µM (active); in [11], 49.6 µM (active). Also, the result in assay [18] was inactive.
On to `COP(=S)(Oc1cc(Cl)c(Br)cc1Cl)c1ccccc1` (stereo not given), for which the Potency result in assay [1], in assay [2], in assay [3], in [4], in assay [10] and in assay [5] was “inactive” in each case. Moreover, the Potency entry in assay [19], in assay [7], in assay [12], in assay [8], in assay [13] and in [14] was “inactive” throughout. Besides, the Potency result in assay [15] and in [9] was “inactive” throughout. For the same compound, the Potency in assay [11] is 61.1 µM (active).
For the compound `CCCCN=C=O`, the Potency entry in assay [1], in assay [2], in assay [3], in assay [4], in assay [5] and in assay [6] was “inactive” in each case. For the same compound, the Potency result (in assay [11]; in assay [7]; in assay [9]; with Aromatase (Homo sapiens)) was “inactive” in each case.
Turning to `O=C(Nc1ccccc1)Nc1cnns1`, the Potency entry in assay [1], in assay [6], in assay [7], in [8], in assay [13] and in assay [9] was “inactive” throughout. Moreover, the Potency in [2] was 54.4 µM (active); in assay [3], 54.4 µM (active); in assay [16], 30.6 µM (active); in assay [11], 61.1 µM (active); in [15], 68.5 µM (active).
In the case of `CCCCOC(=O)c1ccccc1C(=O)OCc1ccccc1`, the Potency result in assay [1], in assay [3], in assay [4], in assay [5], in assay [6] and in assay [11] was “inactive” each time. Also, the Potency result (in assay [7]; in assay [8]; in assay [9]; in the assay with Aromatase (Homo sapiens)) was “inactive” each time. In assay [2], the Potency entry is “inactive and 48.6 µM (active)”.
As for `CCCCCCC#N`, the Potency entry in assay [1], in [2], in assay [16], in assay [4], in [5] and in assay [6] was “inactive” each time. Further, the Potency entry in [11], in [7], in [12], in assay [8], in [13] and in assay [14] was “inactive” in each case. Moreover, the Potency result (in assay [15]; in assay [9]; with Aromatase (Homo sapiens)) was “inactive” each time.
Consider `CC(=O)[C@H]1CC[C@H]2[C@@H]3CC[C@H]4C[C@](C)(O)CC[C@]4(C)[C@H]3CC[C@]12C`, for which the Potency entry in [1], in assay [2], in assay [16], in [4], in assay [5] and in assay [6] was “inactive” in each case. Moreover, the Potency entry in [11], in assay [7], in assay [12], in assay [8], in [13] and in [14] was “inactive” throughout. In addition, the Potency result (in assay [15]; in assay [9]; with Aromatase (Homo sapiens)) was “inactive” in each case.
